According to PubChem BioAssay (NCI):
Compounds without any hit were thinned out: in the full panel of roughly 83,000, 20% have a hit.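 Treatment: one concentration, 48 hours, 96-well format. Scoring: percent growth, with anything below 10 considered active.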 Values without a mark were called inactive. Activity calls are given as the source filed them.

Experiments:
Assay in all cases: NCI-60 one-dose screen, 48 h (100 = growth as untreated, 0 = no growth, -100 = all killed)
Details in all cases: 10 µM
[1] = test system: SK-MEL-2 melanoma
[2] = test system: EKVX NSCLC
[3] = test system: SN12C renal
[4] = test system: UO-31 renal
[5] = test system: TK-10 renal
[6] = test system: ACHN renal
[7] = test system: CAKI-1 renal
[8] = test system: A498 renal
[9] = test system: CCRF-CEM leukemia
[10] = test system: MOLT-4 leukemia

Structure (SMILES): O=c1[nH]c2ccccc2cc1CSc1ccc(Nc2nccc(-c3ccc(Cl)cc3)n2)cc1
- growth [1]: 4.31% (active)
- growth [2]: -49.6% (active)
- growth [3]: -47.7% (active)
- growth [4]: -70.4% (active)
- growth [5]: -64.2% (active)
- growth [6]: -89.9% (active)
- growth [7]: -83.5% (active)
- growth [8]: -65.3% (active)
- growth [9]: 57.1%
- growth [10]: 59.8%

Structure (SMILES): COc1ccc(C(=O)/C=C/c2cc(C(F)(F)F)cc(C(F)(F)F)c2)cc1S(N)(=O)=O
- growth [1]: -73.8% (active)
- growth [2]: -93% (active)
- growth [3]: -59.3% (active)
- growth [4]: -100% (active)
- growth [5]: -89.8% (active)
- growth [6]: -96.2% (active)
- growth [7]: -83% (active)
- growth [8]: 2.73% (active)
- growth [9]: 10.7%
- growth [10]: 2.98% (active)

Structure (SMILES): C/C(=N\N=C\c1ccc(N(C)C)cc1)c1ccc2c(c1)Nc1ccccc1S2
- growth [1]: 84.6%
- growth [2]: 47.1%
- growth [3]: 49.8%
- growth [4]: 57.4%
- growth [5]: 70.6%
- growth [6]: 50.8%
- growth [7]: 56.5%
- growth [8]: 86.4%
- growth [9]: 59.5%
- growth [10]: 34.3%

Structure (SMILES): O=C(Cn1nc(-c2ccccc2)ccc1=O)NNC(=S)NC1CCCCC1
- growth [1]: 109%
- growth [2]: 98.6%
- growth [3]: 101%
- growth [4]: 81.2%
- growth [5]: 109%
- growth [6]: 102%
- growth [7]: 98.6%
- growth [8]: 121%
- growth [9]: 103%
- growth [10]: 106%

Structure (SMILES): Cc1ccn2c(C(=O)c3ccc(Br)cc3)cc(-c3cc(-c4ccc(N(C)C)cc4)c(C#N)c(N)n3)c2c1
- growth [1]: 81.1%
- growth [2]: 68.2%
- growth [3]: 76.5%
- growth [4]: 63.3%
- growth [5]: 98.9%
- growth [6]: 71.5%
- growth [7]: 67.2%
- growth [8]: 91.9%
- growth [9]: 94.3%
- growth [10]: 94%

Structure (SMILES): COc1ccc(N2N=C(c3ccc4c(c3)OCCO4)CC2c2cccc(NC(=O)CCCNS(=O)(=O)c3ccc(F)cc3)c2)cc1 (stereo not given)
- growth [1]: 88.4%
- growth [2]: 57.9%
- growth [3]: 74.8%
- growth [4]: 58.8%
- growth [5]: 78.2%
- growth [6]: 70.7%
- growth [7]: 53.9%
- growth [8]: 86.5%
- growth [9]: 67.7%
- growth [10]: 34%

Structure (SMILES): COc1ccccc1[C@H]1C(C(=O)c2ccc(Cl)cc2)C2(N[C@@H]1c1ccccc1)C(=O)Nc1ccccc12 (stereo not given in full)
- growth [1]: -85.9% (active)
- growth [2]: 3.23% (active)
- growth [3]: -89% (active)
- growth [4]: 1.13% (active)
- growth [5]: 8.59% (active)
- growth [6]: -3.58% (active)
- growth [7]: 4.17% (active)
- growth [8]: -19.2% (active)
- growth [9]: 4.07% (active)
- growth [10]: -17.7% (active)

Structure (SMILES): COc1ccc(-c2ccc(SCC(=O)Nc3ccc(C#N)cc3)nn2)cc1
- growth [1]: 114%
- growth [2]: 95.1%
- growth [3]: 95%
- growth [4]: 75.4%
- growth [5]: 108%
- growth [6]: 80.1%
- growth [7]: 81.4%
- growth [8]: 124%
- growth [9]: 95.9%
- growth [10]: 94.4%

Structure (SMILES): COc1cc2c3c(n(CCCNCCO)c(=O)c2cc1OC)-c1nc2c(cc1C3=O)OCO2
- growth [1]: 116%
- growth [2]: 79%
- growth [3]: 8.45% (active)
- growth [4]: 24.4%
- growth [5]: 85.5%
- growth [6]: 2.56% (active)
- growth [7]: 7.66% (active)
- growth [8]: 69.3%
- growth [9]: 8.64% (active)
- growth [10]: -14.4% (active)

Structure (SMILES): CC(C)C1=C[C@@]23CC[C@@H]4[C@](C)(CCC[C@]4(C)C(=O)NCc4ccccc4)[C@H]2C[C@@H]1[C@H]1C(=O)OC(=O)[C@H]13
- growth [1]: 47%
- growth [2]: 33.9%
- growth [3]: 52.1%
- growth [4]: 43.4%
- growth [5]: 44.9%
- growth [6]: 25.7%
- growth [7]: 77.1%
- growth [8]: 85.2%
- growth [9]: 16.7%
- growth [10]: 15.5%

Structure (SMILES): O=C(c1ccc(O)cc1)C1[C@H](c2ccccc2Br)[C@@H](c2ccccc2)NC12C(=O)Nc1ccc(Cl)cc12 (stereo not given in full)
- growth [1]: -72.9% (active)
- growth [2]: 10.5%
- growth [3]: -46.3% (active)
- growth [4]: 13.6%
- growth [5]: 7.92% (active)
- growth [6]: 2.5% (active)
- growth [7]: 8.16% (active)
- growth [8]: 9.06% (active)
- growth [9]: 4.97% (active)
- growth [10]: -16.2% (active)

Structure (SMILES): OCCNc1oc(-c2ccccc2)nc1[P+](c1ccccc1)(c1ccccc1)c1ccccc1
- growth [1]: -31.8% (active)
- growth [2]: 23.8%
- growth [3]: 2.4% (active)
- growth [4]: 71.8%
- growth [5]: 32.4%
- growth [6]: 84.4%
- growth [7]: 75.1%
- growth [8]: 74.6%
- growth [9]: 9.78% (active)
- growth [10]: 10.2%

Structure (SMILES): O=c1oc2ccc(-c3ccc(F)cc3F)cc2c(=O)n1-c1ccc(F)c(Cl)c1
- growth [1]: -67.4% (active)
- growth [2]: -9.05% (active)
- growth [3]: -17% (active)
- growth [4]: -5.43% (active)
- growth [5]: 11.9%
- growth [6]: -12.7% (active)
- growth [7]: -20.4% (active)
- growth [8]: -20.8% (active)
- growth [9]: -5.97% (active)
- growth [10]: -30.7% (active)

Structure (SMILES): COc1cccc(-c2ccc(/C=N/NC(=O)c3[nH]c4ccc(Br)cc4c3-c3ccccc3)o2)c1
- growth [1]: 19.2%
- growth [2]: 50.1%
- growth [3]: 5.67% (active)
- growth [4]: 39.2%
- growth [5]: 70.4%
- growth [6]: 22.3%
- growth [7]: 26%
- growth [8]: 72.5%
- growth [9]: -5.45% (active)
- growth [10]: 1.31% (active)

Structure (SMILES): COc1cc2c3c(n(CCCNC(C)C)c(=O)c2cc1OC)-c1nc2c(cc1C3=O)OCO2
- growth [1]: 128%
- growth [2]: 87.6%
- growth [3]: -88.9% (active)
- growth [4]: -97% (active)
- growth [5]: 97.2%
- growth [6]: 4.04% (active)
- growth [7]: 13.7%
- growth [8]: 81.9%
- growth [9]: 5.05% (active)
- growth [10]: -1.94% (active)

Structure (SMILES): O=C(c1ccc(Cl)cc1)C1[C@H](c2ccccc2Br)[C@@H](c2ccccc2)NC12C(=O)Nc1ccc(Br)cc12 (stereo not given in full)
- growth [1]: -51% (active)
- growth [2]: 14.7%
- growth [3]: -63.5% (active)
- growth [4]: 13.5%
- growth [5]: 23.9%
- growth [6]: 11.9%
- growth [7]: 8.82% (active)
- growth [8]: 74.5%
- growth [9]: 5.86% (active)
- growth [10]: -9.97% (active)

Structure (SMILES): CC(=O)Nc1ccc(-n2cnc3cc(-c4ccc(O)cc4)ccc32)cc1C
- growth [1]: 19.9%
- growth [2]: 61.6%
- growth [3]: 40.4%
- growth [4]: 35.5%
- growth [5]: 73.9%
- growth [6]: 43.1%
- growth [7]: 44.2%
- growth [8]: 92.1%
- growth [9]: 65.1%
- growth [10]: 64.7%

Structure (SMILES): CC(=O)Nc1ccc(-c2cn(-c3cccc(C(=O)Nc4ccc(F)c(C(F)(F)F)c4)c3)nn2)cn1
- growth [1]: 88.9%
- growth [2]: 79.9%
- growth [3]: 13.4%
- growth [4]: 123%
- growth [5]: 109%
- growth [6]: 56.4%
- growth [7]: 74.1%
- growth [8]: 114%
- growth [9]: 53.9%
- growth [10]: 36.9%

Structure (SMILES): COc1cc2c3c(n(CCCN4CCOCC4)c(=O)c2cc1OC)-c1nc2c(cc1C3=O)OCO2
- growth [1]: 111%
- growth [2]: 48.8%
- growth [3]: 8.3% (active)
- growth [4]: 15.3%
- growth [5]: 79.5%
- growth [6]: -11.7% (active)
- growth [7]: 6.77% (active)
- growth [8]: 76.9%
- growth [9]: 14.4%
- growth [10]: 24.7%

Structure (SMILES): CCCn1c(=O)c2[nH]c(-c3ccc(OCc4nc5ccc(C#N)cc5[nH]4)cc3)nc2n(CCC)c1=O
- growth [1]: 96.8%
- growth [2]: 80.6%
- growth [3]: 76.5%
- growth [4]: 67.8%
- growth [5]: 107%
- growth [6]: 70.4%
- growth [7]: 89.6%
- growth [8]: 79.1%
- growth [9]: 83.6%
- growth [10]: 75.6%

Structure (SMILES): O=c1c2ccccc2nc(COc2ccccc2)n1/N=C/c1ccc(F)cc1
- growth [1]: 94.5%
- growth [2]: 92.1%
- growth [3]: 86.5%
- growth [4]: 84.4%
- growth [5]: 105%
- growth [6]: 91.1%
- growth [7]: 94.3%
- growth [8]: 106%
- growth [9]: 86.2%
- growth [10]: 72.9%

Structure (SMILES): CCCCSc1nc(Nc2ccc(/C(C)=N/NC(N)=S)cc2)c(C#N)c(-c2ccc(F)cc2)n1
- growth [1]: 72.9%
- growth [2]: 57.5%
- growth [3]: 29.2%
- growth [4]: 19.6%
- growth [5]: 46%
- growth [6]: 14.5%
- growth [7]: 45.2%
- growth [8]: 63.1%
- growth [9]: 55.3%
- growth [10]: 63.6%

Structure (SMILES): COc1ccc(C(=O)/C=C/c2ccc(Cl)c(C(F)(F)F)c2)cc1S(N)(=O)=O
- growth [1]: -83.1% (active)
- growth [2]: -98.2% (active)
- growth [3]: -100% (active)
- growth [4]: -99.6% (active)
- growth [5]: -96.3% (active)
- growth [6]: -100% (active)
- growth [7]: -100% (active)
- growth [8]: -30.3% (active)
- growth [9]: 4.6% (active)
- growth [10]: 8.09% (active)

Structure (SMILES): COc1ccccc1C(=O)NNC(=O)CSc1nc2c(c(=O)[nH]1)CCCC2
- growth [1]: 112%
- growth [2]: 91.5%
- growth [3]: 102%
- growth [4]: 61.9%
- growth [5]: 132%
- growth [6]: 98.8%
- growth [7]: 84.5%
- growth [8]: 153%
- growth [9]: 96.8%
- growth [10]: 105%

Structure (SMILES): Cc1ccc2nc(COc3ccc(C(=O)NNC(=S)NC(=O)c4ccccc4)cc3)[nH]c2c1
- growth [1]: 68.9%
- growth [2]: 51.6%
- growth [3]: 58.1%
- growth [4]: 18.6%
- growth [5]: 67.8%
- growth [6]: 23.6%
- growth [7]: 26.8%
- growth [8]: 97.3%
- growth [9]: 51.5%
- growth [10]: 52.6%

Structure (SMILES): COc1ccc(OC)c(-c2cc(-c3c[nH]c4ccccc34)nc(N)c2C#N)c1
- growth [1]: -18.3% (active)
- growth [2]: 13.7%
- growth [3]: 2.5% (active)
- growth [4]: -15.5% (active)
- growth [5]: 37.4%
- growth [6]: 8.49% (active)
- growth [7]: 7.28% (active)
- growth [8]: 2.72% (active)
- growth [9]: 8.99% (active)
- growth [10]: 7.55% (active)
